# PubChem BioAssay
# Several values for one entry are separate records, joined by “and”; a condition that tells them apart may be missing. Equal values may be shown once. Records with an inconclusive call do not appear. Activity calls are given as the source filed them.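 How the source made its calls, unless noted: active means normalized viability below 100% at a tested concentration; inactive means the rest.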
# What was measured:
# [1] = viability loss in pontine glioma line – cell-based, SU-DIPG-XXV, MIPE5.0, CellTiter-Glo, qHTS, dose response (AID 1347065; cut-off not given, nearly all actives have AC50 up to about 26 µM;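 further: cells exposed to compound for 48 hours before ATP readout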); conditions: CellTiter-Glo ATP luminescence
# [2] = growth inhibition of DIPG cells – cell-based, MIPE4.0 library, CellTiter-Glo luminescence, qHTS (AID 1347066; cut-off not given, nearly all actives have AC50 up to about 30 µM;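 further: cells exposed to compound for 48 hours before readout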); conditions: SU-DIPG-VI viability, CellTiter-Glo ATP luminescence
# [3] = JHH-DIPG-1 glioma cell viability, MIPE5.0 library, CellTiter-Glo luminescence, qHTS (AID 1347067; cut-off not given, nearly all actives have AC50 up to about 26 µM;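 further: cells exposed to compound for 48 hours before readout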); conditions: JHH-DIPG-1 glioma viability, CellTiter-Glo ATP luminescence
# [4] = growth inhibition of DIPG cells – cell-based, MIPE5.0 library, qHTS (AID 1347068; cut-off not given, nearly all actives have IC50 up to about 30 µM;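 on IC50: cells exposed to compound for 48 hours before viability readout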); conditions: SU-DIPG-XXV viability
# [5] = viability loss with induced miR-34 in A549 – imaging, A549 dox-inducible miR-34, nuclei and caspase counts, primary screen (AID 1347080;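 active means compounds whose cell count with miR-34 switched on is under 0.7 times the count with it off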); conditions: A549 miR-34 inducible, Hoechst nuclei count, 48 h
# [6] = blockers of cellular phospholipid synthesis – cell-based, LOPAC library, screen 4, primary screen (AID 1347384; call rule not given here); conditions: animal cells, phospholipid biosynthesis inhibition screen; at 10 µM
# [7] = MELAS cybrid and Rieske KO viability enhancers – cell-based, MELAS cybrids, Rieske KO mouse fibroblasts, CellTiter-Glo, primary screen (AID 1508586;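 active means mean z-score across replicates of 1.96 or higher in either the MELAS or the Rieske mutant cell line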;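 further: z relative to plate mean and SD of compound and empty wells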); conditions: low glucose
# [8] = drug combination growth inhibition, ovarian cancer – cell-based, oncology-focused library, rucaparib conditional, profiling panel (AID 1508598); conditions: patient-derived ovarian cancer cells, CellTiter-Glo viability, 144 h, stronger effect = lower value
# [9] = target: NAD(+) hydrolase SARM1 (Homo sapiens) (UniProt Q6SZW1); assay: blocking NAD cleavage by SARM1 SAM-TIR – cell lysate, NAD-Glo luminescence (AID 1508614;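 active means compound whose remaining NAD level is above about 45 nM, limit read from the data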); conditions: SAM-TIR HEK293T lysate NADase, at 1 µM, stronger effect = higher value
# [10] = target: Mitogen-activated protein kinase 7 (Homo sapiens) (UniProt Q13164); assay: Gal4-ERK5 driven luciferase induction – cell-based, HTS, primary screen (AID 1508626;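 active means luciferase signal above three times the same-plate solvent-only control wells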;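 further: luciferase driven by Gal4-ERK5 fusion binding five Gal4 sites before minimal TATA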); conditions: HeLa Gal4-ERK5 transactivation, 18 h, at 5 µM, stronger effect = higher value
# [11] = galactose survival enhancers in mitochondrial complex I cybrids – cell-based, galactose medium, ATP luminescence, primary screen (AID 1645843;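 active means z-score of at least 1.8 in each of two replicates, scored against plate mean and spread of sample wells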;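 further: positive z means more ATP and so rescue of galactose-driven cybrid death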); conditions: complex I mutant cybrid cells, 72 h, stronger effect = higher value
# [12] = growth inhibition, single agent or in combination, cell-based, chromothripsis tumors, cisplatin or BGB combos (AID 1671449; in the data active means inhibition above about 80%;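 further: cells exposed for 96 hours; 0% = vehicle DMSO and 100% = killing by high DMSO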); conditions: LFS_MB_P medulloblastoma cells
# [13] = growth inhibition, single agent and combos, cell-based, chromothripsis tumors, cisplatin or BGB combos (AID 1671450; in the data active means inhibition above about 80%;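 further: cells exposed to compound for four days; 0% = vehicle DMSO and 100% = cell killing by high DMSO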); conditions: HDN33 neuroblastoma cells, stronger effect = higher value
# [14] = growth inhibition, single agents and combos, ICB984, cell-based, cisplatin or BGB combos, synergistic combos for chromothripsis tumors (AID 1671451; call rule not given here;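 further: cells exposed for 96 hours before readout; 0% = vehicle DMSO and 100% = killing by high DMSO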); conditions: ICB984 medulloblastoma cells, drug combinations, stronger effect = higher value
# [15] = growth inhibition, single agents and combos, LFS_MB_1R, cell-based, cisplatin or BGB combos, synergistic combos for chromothripsis tumors (AID 1671452; in the data active means inhibition above about 80%;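 further: cells exposed for 96 hours before readout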); conditions: LFS_MB_1R medulloblastoma cells, stronger effect = higher value
# [16] = growth inhibition, single agents and combos, HTB85, cell-based, BGB or cisplatin IC20 combos, synergistic combos for chromothripsis tumors (AID 1671453; in the data active means inhibition above about 80%;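 further: cells exposed for 96 hours before readout; 0% = vehicle DMSO and 100% = high DMSO killing control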); conditions: HTB85 osteosarcoma cells, drug combinations, stronger effect = higher value
# [17] = growth inhibition, single agents and combos, CRL2098, cell-based, BGB or cisplatin IC20 combos, synergistic combos for chromothripsis tumors (AID 1671454; in the data active means inhibition above about 80%;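 further: cells exposed for 96 h before readout; 0% = vehicle DMSO and 100% = killing by high DMSO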); conditions: CRL2098 osteosarcoma cells, drug combinations, stronger effect = higher value
# [18] = growth inhibition, single agents and combos, HD-MB03, cell-based, BGB or cisplatin IC20 combos, synergistic combos for chromothripsis tumors (AID 1671455; in the data active means inhibition above about 83%;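 further: 0% = vehicle DMSO and 100% = high DMSO as cytotoxic control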); conditions: HD-MB03 medulloblastoma cells, stronger effect = higher value
# [19] = stronger effect = lower value, cell number ratio, induced over uninduced
# [20] = measured here: relative caspase fold change +Dox/-Dox
# [21] = measured here: total cells with miR-34 induction, stronger effect = lower value
# [22] = measured here: total cells without miR-34 induction
# [23] = MELAS cybrid survival, CellTiter-Glo 48 h, stronger effect = higher value
# [24] = Rieske KO mouse fibroblast survival, CellTiter-Glo 72 h
# [25] = measured here: combination with BGB IC40, at 0.05 µM
# Mitogen-activated protein kinase 7 (Homo sapiens), sequence (Q13164 whole entry, looked up, the tested form may be a part): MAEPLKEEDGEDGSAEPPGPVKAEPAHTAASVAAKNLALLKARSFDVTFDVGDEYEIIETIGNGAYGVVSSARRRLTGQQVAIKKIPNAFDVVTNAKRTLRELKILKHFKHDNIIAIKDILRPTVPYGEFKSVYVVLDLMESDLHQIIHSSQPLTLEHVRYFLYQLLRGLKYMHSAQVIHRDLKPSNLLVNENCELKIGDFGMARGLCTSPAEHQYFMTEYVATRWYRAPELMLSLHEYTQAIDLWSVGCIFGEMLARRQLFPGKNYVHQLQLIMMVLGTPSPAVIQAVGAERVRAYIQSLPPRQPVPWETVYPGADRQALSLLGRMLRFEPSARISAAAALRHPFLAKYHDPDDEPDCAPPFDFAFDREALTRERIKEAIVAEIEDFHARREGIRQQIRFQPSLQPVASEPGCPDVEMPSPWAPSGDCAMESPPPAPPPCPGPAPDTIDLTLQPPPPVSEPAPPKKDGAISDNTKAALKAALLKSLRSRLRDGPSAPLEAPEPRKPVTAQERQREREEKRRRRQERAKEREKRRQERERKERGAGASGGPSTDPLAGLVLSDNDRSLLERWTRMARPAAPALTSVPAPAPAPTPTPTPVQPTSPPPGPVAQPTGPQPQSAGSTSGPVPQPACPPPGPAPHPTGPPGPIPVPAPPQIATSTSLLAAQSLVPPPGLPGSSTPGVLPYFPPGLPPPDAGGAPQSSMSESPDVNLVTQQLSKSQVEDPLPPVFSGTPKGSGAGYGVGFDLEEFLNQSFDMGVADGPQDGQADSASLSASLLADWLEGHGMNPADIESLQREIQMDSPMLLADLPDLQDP
# NAD(+) hydrolase SARM1 (Homo sapiens), sequence (Q6SZW1 whole entry, looked up, the tested form may be a part): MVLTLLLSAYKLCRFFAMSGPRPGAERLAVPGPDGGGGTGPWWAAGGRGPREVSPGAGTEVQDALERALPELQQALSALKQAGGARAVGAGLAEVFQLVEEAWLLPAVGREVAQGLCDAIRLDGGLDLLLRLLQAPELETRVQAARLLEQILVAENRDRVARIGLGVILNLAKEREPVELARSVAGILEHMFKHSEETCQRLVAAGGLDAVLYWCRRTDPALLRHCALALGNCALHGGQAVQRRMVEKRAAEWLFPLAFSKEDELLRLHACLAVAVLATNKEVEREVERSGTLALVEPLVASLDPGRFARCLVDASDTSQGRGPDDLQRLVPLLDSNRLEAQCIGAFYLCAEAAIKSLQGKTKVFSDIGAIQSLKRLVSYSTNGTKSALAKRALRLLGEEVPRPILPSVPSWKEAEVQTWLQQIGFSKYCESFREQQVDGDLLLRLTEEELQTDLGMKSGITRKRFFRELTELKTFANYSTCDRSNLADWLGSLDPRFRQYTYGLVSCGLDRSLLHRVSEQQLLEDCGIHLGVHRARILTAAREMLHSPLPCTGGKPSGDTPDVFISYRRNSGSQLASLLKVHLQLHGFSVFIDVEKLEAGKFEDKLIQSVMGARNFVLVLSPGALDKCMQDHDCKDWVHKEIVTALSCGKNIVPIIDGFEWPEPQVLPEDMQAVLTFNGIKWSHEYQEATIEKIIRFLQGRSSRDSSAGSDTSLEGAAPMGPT
compound,measurement,setting,value
NC(=O)NO,outcome,[1],inactive
same,outcome,[2],inactive
same,outcome,[3],inactive
same,outcome,[4],inactive
same,fold change,[5]; [19],0.975 (inactive) and 0.894 (inactive) and 0.861 (inactive)
same,fold change,[5]; [20],1.12 and 0.968 and 1.05
same,cell count,[5]; [21],10300 and 8660 and 7880
same,cell count,[5]; [22],10600 and 9680 and 9160
same,outcome,[6],inactive
same,z-score,[7]; [23],-0.326 (inactive)
same,z-score,[7]; [24],0.485
same,viability,"[8]; at 0.000305 µM, OCI-C5x cells, with rucaparib 10 µM, 100% = cells with rucaparib alone",105% (inactive)
same,viability,"[8]; at 0.000305 µM, OCI-C5x cells, without rucaparib",113% (inactive)
same,viability,"[8]; at 0.000305 µM, OCI-P5x cells, with rucaparib 20 µM, 100% = cells with rucaparib alone",95.9% (active)
same,viability,"[8]; at 0.000305 µM, OCI-P5x cells, without rucaparib",97.6% (active)
same,viability,"[8]; at 0.00122 µM, OCI-C5x cells, with rucaparib 10 µM, 100% = cells with rucaparib alone",111% (inactive)
same,viability,"[8]; at 0.00122 µM, OCI-C5x cells, without rucaparib",112% (inactive)
same,viability,"[8]; at 0.00122 µM, OCI-P5x cells, with rucaparib 20 µM, 100% = cells with rucaparib alone",98.6% (active)
same,viability,"[8]; at 0.00122 µM, OCI-P5x cells, without rucaparib",102% (inactive)
same,viability,"[8]; at 0.00488 µM, OCI-C5x cells, with rucaparib 10 µM, 100% = cells with rucaparib alone",105% (inactive)
same,viability,"[8]; at 0.00488 µM, OCI-C5x cells, without rucaparib",104% (inactive)
same,viability,"[8]; at 0.00488 µM, OCI-P5x cells, with rucaparib 20 µM, 100% = cells with rucaparib alone",101% (inactive)
same,viability,"[8]; at 0.00488 µM, OCI-P5x cells, without rucaparib",109% (inactive)
same,viability,"[8]; at 0.0195 µM, OCI-C5x cells, with rucaparib 10 µM, 100% = cells with rucaparib alone",104% (inactive)
same,viability,"[8]; at 0.0195 µM, OCI-C5x cells, without rucaparib",115% (inactive)
same,viability,"[8]; at 0.0195 µM, OCI-P5x cells, with rucaparib 20 µM, 100% = cells with rucaparib alone",106% (inactive)
same,viability,"[8]; at 0.0195 µM, OCI-P5x cells, without rucaparib",109% (inactive)
same,viability,"[8]; at 0.0781 µM, OCI-C5x cells, with rucaparib 10 µM, 100% = cells with rucaparib alone",116% (inactive)
same,viability,"[8]; at 0.0781 µM, OCI-C5x cells, without rucaparib",106% (inactive)
same,viability,"[8]; at 0.0781 µM, OCI-P5x cells, with rucaparib 20 µM, 100% = cells with rucaparib alone",106% (inactive)
same,viability,"[8]; at 0.0781 µM, OCI-P5x cells, without rucaparib",116% (inactive)
same,viability,"[8]; at 0.313 µM, OCI-C5x cells, with rucaparib 10 µM, 100% = cells with rucaparib alone",109% (inactive)
same,viability,"[8]; at 0.313 µM, OCI-C5x cells, without rucaparib",114% (inactive)
same,viability,"[8]; at 0.313 µM, OCI-P5x cells, with rucaparib 20 µM, 100% = cells with rucaparib alone",103% (inactive)
same,viability,"[8]; at 0.313 µM, OCI-P5x cells, without rucaparib",110% (inactive)
same,viability,"[8]; at 1.25 µM, OCI-C5x cells, with rucaparib 10 µM, 100% = cells with rucaparib alone",102% (inactive)
same,viability,"[8]; at 1.25 µM, OCI-C5x cells, without rucaparib",116% (inactive)
same,viability,"[8]; at 1.25 µM, OCI-P5x cells, with rucaparib 20 µM, 100% = cells with rucaparib alone",96.8% (active)
same,viability,"[8]; at 1.25 µM, OCI-P5x cells, without rucaparib",110% (inactive)
same,viability,"[8]; at 5 µM, OCI-C5x cells, with rucaparib 10 µM, 100% = cells with rucaparib alone",105% (inactive)
same,viability,"[8]; at 5 µM, OCI-C5x cells, without rucaparib",114% (inactive)
same,viability,"[8]; at 5 µM, OCI-P5x cells, with rucaparib 20 µM, 100% = cells with rucaparib alone",109% (inactive)
same,viability,"[8]; at 5 µM, OCI-P5x cells, without rucaparib",111% (inactive)
same,remaining NAD,[9],10 nM (inactive)
same,luciferase signal,[10],44 AU (inactive)
same,z-score,[11],0.03 (inactive)
same,inhibition,"[12]; at 0.5 µM, stronger effect = higher value",-32.5% (inactive)
same,inhibition,"[12]; measured here: combination with BGB IC20, at 0.005 µM",-13.7%
same,inhibition,"[12]; measured here: combination with BGB IC40, at 0.005 µM",33.3%
same,inhibition,[12]; [25],-4.05%
same,inhibition,"[12]; measured here: combination with cisplatin, at 0.5 µM, stronger effect = higher value",-74.7%
same,inhibition,"[12]; measured here: combination with cisplatin, at 5 µM, stronger effect = higher value",7.33%
same,inhibition,"[13]; BGB combo, at 5 µM",4.14%
same,inhibition,[13]; at 0.5 µM,-0.11% (inactive)
same,inhibition,"[13]; cisplatin combo, at 5 µM",7.9%
same,inhibition,"[13]; measured here: with BGB IC20 combination, at 0.5 µM",1.89%
same,inhibition,"[13]; measured here: with cisplatin IC20 combination, at 0.5 µM",-0.484%
same,inhibition,"[13]; single agent, at 5 µM",3.76%
same,inhibition,"[14]; BGB IC20 combo, at 0.005 µM",-9.77%
same,inhibition,"[14]; BGB IC40 combo, at 0.005 µM",-3.4%
same,inhibition,"[14]; BGB IC40 combo, at 0.05 µM",-15.1%
same,inhibition,[14]; at 0.5 µM,-0.36% (inactive)
same,inhibition,"[14]; cisplatin combo, at 0.05 µM",-15.1%
same,inhibition,"[14]; cisplatin combo, at 0.5 µM",-15.2%
same,inhibition,"[14]; cisplatin combo, at 5 µM",-5.34%
same,inhibition,"[14]; measured here: 5 uM single agent, at 5 µM",-13.7%
same,inhibition,[15]; at 0.5 µM,-11.7% (inactive)
same,inhibition,[15]; [25],-14.3%
same,inhibition,"[15]; measured here: combination with cisplatin, at 0.5 µM",23.3%
same,inhibition,"[15]; measured here: combination with cisplatin, at 5 µM",27.3%
same,inhibition,[16]; at 0.5 µM,4.31% (inactive)
same,inhibition,"[16]; measured here: with BGB IC20, at 0.5 µM",-11.6%
same,inhibition,"[16]; measured here: with BGB IC20, at 5 µM",7.32%
same,inhibition,"[16]; measured here: with cisplatin IC20, at 0.5 µM",-0.499%
same,inhibition,"[16]; measured here: with cisplatin IC20, at 5 µM",13.2%
same,inhibition,"[16]; single agent, at 5 µM",18.4%
same,inhibition,[17]; at 0.5 µM,-5.49% (inactive)
same,inhibition,"[17]; measured here: combination with BGB at IC20, at 0.5 µM",-9.56%
same,inhibition,"[17]; measured here: combination with cisplatin at IC20, at 0.5 µM",4.43%
same,inhibition,[18]; at 0.5 µM,-4.93% (inactive)
same,inhibition,"[18]; measured here: combo with BGB at IC20, at 0.5 µM",-2.45%
same,inhibition,"[18]; measured here: combo with cisplatin at IC20, at 0.5 µM",-8.29%
COCCCOc1cc(C[C@@H](C[C@H](N)[C@@H](O)C[C@H](C(=O)NCC(C)(C)C(N)=O)C(C)C)C(C)C)ccc1OC,outcome,[1],inactive
same,outcome,[2],inactive
same,outcome,[3],inactive
same,outcome,[4],inactive
same,fold change,[5]; [19],0.948 (inactive)
same,fold change,[5]; [20],0.866
same,cell count,[5]; [21],8860
same,cell count,[5]; [22],9350
same,remaining NAD,[9],10 nM (inactive)
same,luciferase signal,[10],68 AU (inactive)
CC1(C)O[C@@H]2C[C@H]3[C@@H]4C[C@H](F)C5=CC(=O)C=C[C@]5(C)[C@@]4(F)[C@@H](O)C[C@]3(C)[C@]2(C(=O)CO)O1,outcome,[1],inactive
same,outcome,[2],inactive
same,outcome,[3],inactive
same,outcome,[4],inactive
same,fold change,[5]; [19],0.962 (inactive) and 0.858 (inactive)
same,fold change,[5]; [20],2.42 and 1.12
same,cell count,[5]; [21],7620 and 6920
same,cell count,[5]; [22],7920 and 8070
same,z-score,[7]; [23],0.713 (inactive) and 0.472 (inactive)
same,z-score,[7]; [24],0.469 and 1.67
same,remaining NAD,[9],10 nM (inactive)
same,luciferase signal,[10],124 AU (inactive)
same,z-score,[11],-0.48 (inactive) and 0.45 (inactive)
CN(C)c1ccc2nc3ccc(=[N+](C)C)cc-3sc2c1,AC50,[1],5.9 µM (active)
same,AC50,[2],2.35 µM (active)
same,AC50,[3],10.5 µM (active)
same,IC50,[4],9.34 µM (active)
same,fold change,[5]; [19],0.946 (inactive)
same,fold change,[5]; [20],1.47
same,cell count,[5]; [21],3100
same,cell count,[5]; [22],3280
same,remaining NAD,[9],10 nM (inactive)
same,luciferase signal,[10],80 AU (inactive)
